From PubChem BioAssay
LmPK inhibitor: inhibitors of Leishmania mexicana pyruvate kinase; Q27686; purified LmPK, Kinase-Glo ATP luminescence, 1 h; Potency, µM (series often up to 57.5 µM), for inactives: at the top dose activity change, negative = inhibition, hits mostly inhibitors; 290,000 tested, 0.37% active; note: potency is the fitted concentration of half-maximal effect; % is set by controls: 0 for no effect and ±100 for the full control effect
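Purified LmPK (0.1 nM) converted ADP (0.1 mM) to ATP with PEP (0.5 mM) in imidazole buffer pH 7.2 with KCl and MgCl2, 1 h at room temperature. ATP was read by Kinase-Glo luminescence; data normalized to uninhibited and no-enzyme controls.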
TbPYK inhibitor: blocks Trypanosoma brucei pyruvate kinase. TbPYK enzyme, Kinase-Glo Plus ATP luminescence, 45 min. Potency, µM (top dose mostly 76.8 µM), inactives show at the top dose activity, negative = inhibition, usual class: inhibitors. Q57TT1. AID 624173. 410,000 tested, 0.12% active; note: potency is the fitted concentration of half-maximal effect; % is set by controls: 0 for no effect and ±100 for the full control effect; nearly all actives have a fitted effect of over 50% in size
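Screened from lowest to highest concentration, compounds were pinned into TbPYK/substrate mixtures, and ADP (130 uM final) was added. Plates sat at room temperature for 45 min prior to Kinase-Glo Plus detection by luminescence.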
Giardia FBPA inh: blocks Giardia fructose-bisphosphate aldolase activity; Potency, µM (titrated, usually from 59.6 µM), for the others: top-dose activity, negative = inhibition, usual class: inhibitors; purified Giardia FBPA; 290,000 tested, 0.71% active; AID 2451; A8B2U2; note: potency is the fitted concentration of half-maximal effect; % is set by controls: 0 for no effect and ±100 for the full control effect; nearly all actives have a fitted effect of over 55% in size
Target sequence (A8B2U2 whole entry, looked up): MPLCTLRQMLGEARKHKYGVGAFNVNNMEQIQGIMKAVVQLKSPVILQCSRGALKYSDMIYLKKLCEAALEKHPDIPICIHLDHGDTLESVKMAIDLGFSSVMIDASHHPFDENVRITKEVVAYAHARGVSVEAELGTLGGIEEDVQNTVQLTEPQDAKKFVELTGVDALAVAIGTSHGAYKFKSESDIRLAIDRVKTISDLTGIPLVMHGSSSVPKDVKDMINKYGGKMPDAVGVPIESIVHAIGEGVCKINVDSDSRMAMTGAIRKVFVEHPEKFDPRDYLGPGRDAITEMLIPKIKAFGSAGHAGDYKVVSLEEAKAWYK
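40 nM FBPA preincubated 10 min at RT with compound (up to 57.5 uM final), then substrate plus GAPDH/TPI/NAD/arsenate coupling and diaphorase/resazurin added. Fluorescence read after 20 min at RT, 525/598 nm.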
RE007 growth inh: less growth of the S. pombe RE007 Vpr strain; 360,000 tested, 0.21% active; S. pombe RE007 Vpr strain, BacTiter-Glo ATP luminescence, 24 h; Potency, µM (series often up to 92.2 µM), without a hit: at the top dose activity change, negative = less growth, hits mostly inhibitors; active = well fitted falling curve with a large enough effect; inconclusive = small, poorly fitted or top-dose-only effect; inactive = no such curve, though single readings can be large or run the other way; note: potency is the fitted concentration of half-maximal effect; % is set by controls: 0 for no effect and ±100 for the full control effect; nearly all actives have a fitted effect of over 50% in size
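Fission yeast strain RE007, carrying one chromosomally integrated HIV-1 vpr copy, was seeded at OD 0.01 in PMG+AL medium with 23 nL pinned compound. After 24 h at 30 °C and 99% humidity, viability was read by BacTiter-Glo luminescence.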
Cycloheximide cs: affects cycloheximide protein synthesis inhibition readout, counter-screen; max response, %; cell reporter, cycloheximide protein synthesis inhibition counterscreen; 300,000 tested, 12% active; in the data active = max response mostly above about 13%, no sharp cut-off; inactive = mostly below about 14%; note: read at 38.3 µM for the half of the compounds with a filed dose; 0% is about no effect
Shiga toxin inh: Shiga toxin inhibition. Vero cells, Shiga toxin protein synthesis inhibition reporter. inhibition, % at 38.7 µM. 290,000 tested, 9.2% active. AID 2315; in the data active = inhibition mostly above about 28%, no sharp cut-off; inactive = mostly below about 43%; note: 0% is about no effect
Starred values were filed as active, the others as inactive; ? = inconclusive; . = no result given; + = active, no number; [ ] = another dose, or the depositor's remark. Shown is part of a subset that was picked to be rich in hits. Unless noted, calls come from the whole dose curve; as a rule, active = well fitted curve in the direction sought with a large enough effect; inconclusive = small, poorly fitted or top-dose-only effect, or another doubt; inactive = no such curve, though single readings can be large; an effect the other way counts as inactive or inconclusive.

SMILES | LmPK inhibitor | TbPYK inhibitor | Giardia FBPA inh | RE007 growth inh | Cycloheximide cs | Shiga toxin inh
O=C(Nc1nnc([C@@H]2C[C@H](O)[C@@H](CO)O2)s1)c1cccc(C(F)(F)F)c1 | . | -9% | . | 0%[18.4 µM] | . | .
Fc1ccc(-c2nnc(Cc3ccc(Cl)cc3)o2)cc1 | -7% | 6% | 5% | -8% | 36* | 59*
O=C(CCC1N=C2c3ccccc3N=C(SCC(=O)Nc3ccc(F)cc3)N2C1=O)NCc1cccs1 (stereo unspecified) | . | -3% | . | . | . | .
CN(C)/C=C/c1onc(-c2ccccc2Cl)c1C#N | -4% | -8% | -7% | 43% | 42* | 69*
COc1cc(/C=N/n2c(-c3ccccc3)n[nH]c2=S)ccc1O | ? | 6.3µM* | ? | -7% | 6 | -2
Cc1cc(C)c(C#N)c(SCC(=O)Nc2nnc(-c3ccccc3)s2)n1 | 0% | -3% | -2% | 4% | -2 | 6
COCCNc1c(-c2ccc(OC)c(OC)c2)nc2ccc(Cl)cn12 | 1% | -9% | 10% | -18% | -5 | -11
COc1ccc(C(=O)Nc2cccc(OC(=O)c3ccc(C)c(C)c3)c2)cc1 | 2% | -1% | 1% | 8% | 24* | 43*
COc1cc(OC)cc(C2=Nn3c(nnc3-c3ccccc3OC)SC2)c1 | . | . | -21% | . | -6 | -2
Cn1c(SCC(=O)c2ccc3c(c2)OCCO3)nnc1C1CC1 | 1% | -10% | -1% | 17% | 18* | 44*
O=C(O)c1cccc2c(/C=N/Nc3ccccn3)c[nH]c12 | -20% | 0% | -28% | 8% | 39* | 70*
CCOC(=O)CCc1c(C)nc(SCC(=O)O)c(C#N)c1C | 26% | 32µM* | 1% | 6% | 1 | -11
O=C(Nc1ccccc1F)NC1CC1 | 2% | 0% | 6% | 4% | 23 | 52*
OC1CCN(Cc2cccc3ccccc23)CC1 | -8% | 3% | ? | -11% | 0 | -5
Cc1ccc(C(=O)N(c2ccccc2)C2CC(C)N(C(=O)c3ccco3)c3ccccc32)cc1 (stereo unspecified) | -5% | -1% | -9% | -5% | 18* | 31
O=C(NC(=S)Nc1ccc2c(c1)OCCO2)c1cccc2ccccc12 | 2% | -10% | -6% | -3% | 37* | 76*
COc1cccc(-c2csc(N3CCN(C(=O)Nc4ccc(Cl)cc4)CC3)n2)c1 | 3% | -12% | -11% | -15% | 28* | 45*
COc1ccc(CC(=O)n2[nH]c(=O)c3ccccc3c2=O)cc1OC | 3% | 3% | 2% | 3% | -2 | 14
CC(C)(C)[C@@H]1C=C(C(=O)NCc2ccccc2)O[C@H](OCc2ccc(CO)cc2)C1 | 5% | 5% | ? | -24% | 2 | -10
COCc1cc(C)nc(NC2CC(C)(C)NC(C)(C)C2)c1C#N | 5% | -1% | 7% | 8% | -2 | -4
Cc1cc(C)nc(NC(=O)/C=C/c2ccccc2Cl)c1 | -12% | -5% | -2% | -26% | 30* | 32*
COc1ccc(CCC(=O)Nc2nnc(C(C)(C)C)s2)cc1 | -7% | 5% | -6% | -15% | -3 | 14
O=C1C=C(Nc2ccccc2O)c2ccccc2C1=O | -12% | 4% | 18µM* | ? | 17* | 84*
COc1ccc(N2CCN(S(=O)(=O)c3ccc(OC)c(-c4noc(C)n4)c3)CC2)cc1 | . | 5% | . | . | -8 | -2
N/C(=N\OC(=O)c1ccc(Br)o1)c1ccccn1 | 13µM* | -21% | -2% | ? | 26* | 61*
SMILES | LmPK inhibitor | TbPYK inhibitor | Giardia FBPA inh | RE007 growth inh | Cycloheximide cs | Shiga toxin inh
O=C(CCSc1ccccc1)Nc1ccccc1C(=O)N1CCCC1 | 2% | 4% | 1% | -12% | 5 | -6
CCCSc1nsc(NC(=O)Nc2ccc(F)cc2F)n1 | -6% | 2% | -18% | 4% | 23* | 36*
CC[C@@H]1OC(=O)C[C@H](O)[C@@H](C)[C@@H](O[C@H]2O[C@@H](C)[C@H](O[C@@H]3C[C@](C)(O)[C@H](O)[C@@H](C)O3)[C@@H](N(C)C)[C@@H]2O)[C@@H](C=O)C[C@@H](C)C(=O)/C=C/C(C)=C[C@@H]1CO[C@H]1O[C@@H](C)[C@H](O)[C@H](OC)[C@@H]1OC | . | 3% | . | . | . | .
Cc1cccc(NCc2nc(-c3ccccc3)no2)c1 | 3% | -5% | 0% | -12% | 36* | 41
Cc1ccc(C(=O)c2coc3ccc(OCC(=O)O)cc23)cc1 | -10% | 1% | 4% | -6% | 22* | 35*
CCc1ccc(C2CC(=O)Oc3c2c(=O)n(C)c2ccccc32)cc1 (stereo unspecified) | . | 2% | . | . | . | .
CC(OC(=O)C1CC(=O)N(Cc2ccco2)C1)C(=O)Nc1cccc(C#N)c1 (stereo unspecified) | . | -3% | . | 28% | . | .
O=S(=O)(Nc1nc2ccccc2nc1Nc1cccc(S(=O)(=O)N2CCCCC2)c1)c1ccccc1 | 2% | 2% | 9% | 19% | -4 | -5
Cc1nn(CCCC(=O)NCCc2ccccc2)c(=O)c2nccn12 | -6% | -4% | 5% | 4% | 7 | 15*
CCOC(=O)C1(C)CCCN1C(=O)c1csnn1 (stereo unspecified) | . | 3% | . | 11% | . | .
COc1cccc(OCC(=O)NNC(=O)C(=O)Nc2cccc(C)c2)c1 | -1% | 5% | . | -16% | 28* | 60
O=C(Nc1ccc2oc(=O)ccc2c1)c1ccco1 | 4% | -6% | 7% | -30% | 22* | 31*
CC1CC(C)CN(C(=O)c2ccc3c(c2)OCCO3)C1 (stereo unspecified) | . | 1% | . | 12% | . | .
O=C(NCC1CC1)NC(=O)c1c(F)cccc1Cl | 4% | 4% | 0% | 4% | 15* | 28
S=c1[nH]nc2ccc3ccccc3n12 | . | 7.1µM* | . | -10% | . | .
c1ccc2c(-c3cnn4cc(-c5ccc(N6CCNCC6)cc5)cnc34)ccnc2c1 | . | 0% | . | . | . | .
Oc1ccc(-c2cn3c(n2)SCC3)cc1 | -3% | -10% | -1% | 1% | 13 | 20
COc1ccc(-c2ccc(-c3noc(-c4cc(OC)cc(OC)c4)n3)c(OC)n2)cc1 | . | 0% | . | . | . | .
Cc1ccc(SCCC(=O)Nc2nccs2)cc1 | 1%[11.5 µM] | -19% | 0% | 8% | 9 | 61
CCCOc1cccc(C2c3c(oc4ccc(F)cc4c3=O)C(=O)N2CCc2ccc(OC)cc2)c1 (stereo unspecified) | . | -3% | . | . | . | .
COc1ccccc1-c1coc2cc(O)cc(O)c2c1=O | 1% | 7% | -7% | -29% | 30* | 61*
O=c1[nH]cnc2scc(-c3ccc(Br)cc3)c12 | -1% | 3% | 4% | 6% | 11 | 25
Fc1cccc(F)c1/C=C/c1ccc2ccccc2n1 | 8.9µM* | ? | -24% | ? | 24* | 54*
Fc1ccc(-c2cnn3c(-c4ccncc4)ccnc23)cc1 | -16% | -4% | 6% | -4% | 22* | 73*
CO/N=C(\C)CCN1CCCCc2nc(C)c(C)cc21 | . | . | -3%[12.9 µM] | . | . | .
